Compound activity deposited in PubChem by National Center for Advancing Translational Sciences (NCATS).
FEN1 inh-1: human FEN1 inhibition; Potency, µM (doses to about 114 µM), inactives show at the highest dose activity change, negative = inhibition, actives largely listed as inhibitors; 0.35% of 390,000 active; Recombinant FEN1 flap cleavage, fluorescence, 15 min; further: potency means the concentration at half of the fitted maximal effect; on the % scale 0 is the no-effect control and ±100 the full control effect; nearly all actives have a fitted effect of over 65% in size
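Quantitative HTS format: each compound was titrated, incubated with 10 nM nuclease for 15 min at room temperature, then challenged with flap substrate at 50 nM final. Signal change over 15 min gave concentration–effect curves.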
Pol beta inh: blocks human DNA polymerase beta activity; Pol beta primer extension/strand displacement, fluorescence kinetic; 1.3% of 340,000 active; P06746; Potency, µM (series often up to 114 µM), inactives show at the highest dose activity change, negative = inhibition, most hits filed as inhibitors; further: potency means the concentration at half of the fitted maximal effect; on the % scale 0 is the no-effect control and ±100 the full control effect
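Homogeneous kinetic assay of primer extension and strand displacement by 10 nM Pol beta, preincubated 15 min at room temperature with compound before 50 nM substrate (final) was added. Read at 0 and 10 min; four-parameter Hill fit.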
Pol iota inh: blocks human DNA polymerase iota activity | Pol iota fluorescent replication assay, 10 min | Potency, µM (highest dose often 115 µM), without a hit: at the highest dose activity, negative = inhibition, usual class: inhibitors | 1% of 390,000 active; further: potency means the concentration at half of the fitted maximal effect
Target sequence (Q9UNA4 whole entry, looked up): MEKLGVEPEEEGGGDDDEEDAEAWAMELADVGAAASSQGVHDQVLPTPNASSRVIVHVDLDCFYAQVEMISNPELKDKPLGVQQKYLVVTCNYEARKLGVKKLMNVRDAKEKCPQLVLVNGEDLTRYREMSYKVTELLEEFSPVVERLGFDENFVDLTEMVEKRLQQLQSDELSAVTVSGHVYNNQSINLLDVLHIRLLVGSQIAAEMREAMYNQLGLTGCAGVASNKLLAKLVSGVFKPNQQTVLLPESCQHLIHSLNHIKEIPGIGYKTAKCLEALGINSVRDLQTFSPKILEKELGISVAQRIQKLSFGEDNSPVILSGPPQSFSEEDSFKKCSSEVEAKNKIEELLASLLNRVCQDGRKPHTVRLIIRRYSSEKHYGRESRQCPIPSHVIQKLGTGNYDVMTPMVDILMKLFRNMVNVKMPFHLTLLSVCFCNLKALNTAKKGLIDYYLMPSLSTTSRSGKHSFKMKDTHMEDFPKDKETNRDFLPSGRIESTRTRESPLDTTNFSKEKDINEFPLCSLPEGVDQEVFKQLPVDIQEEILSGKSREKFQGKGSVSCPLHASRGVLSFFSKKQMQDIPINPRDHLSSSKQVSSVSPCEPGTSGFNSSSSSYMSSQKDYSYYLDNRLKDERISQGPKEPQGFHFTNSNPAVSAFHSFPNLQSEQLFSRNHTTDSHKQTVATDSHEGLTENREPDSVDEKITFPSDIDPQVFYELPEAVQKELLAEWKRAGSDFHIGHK
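Fluorescent replication assay read twice, at 0 min and 10 min after adding 50 nM (final) substrate. Enzyme (10 nM) and compounds were first incubated 15 min at room temperature; enzyme-free buffer wells were negative controls.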
WRN helicase inh: blocks human WRN helicase. Q14191. WRN helicase unwinding, fluorescent forked duplex, kinetic. Potency, µM (doses to about 114 µM), without a hit: at the highest dose activity change, negative = inhibition, most hits filed as inhibitors. 0.46% of 360,000 active; further: potency means the concentration at half of the fitted maximal effect; on the % scale 0 is the no-effect control and ±100 the full control effect; nearly all actives have a fitted effect of over 55% in size
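Kinetic fluorescence helicase assay: unwinding of a quenched forked DNA duplex (100 nM final) with 2 mM ATP final raises red fluorescence (525/598 nm). Compounds sat 15 min at room temperature with 20 nM WRN beforehand.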
Pol kappa inh-1: blocks human DNA polymerase kappa activity | Potency, µM (titrated, usually from 107 µM), for inactives: at the top dose activity, negative = inhibition, most hits filed as inhibitors | Q9UBT6 | purified Pol kappa, fluorescent DNA synthesis assay, 10 min | AID 588579 | 0.53% of 400,000 active; further: potency means the concentration at half of the fitted maximal effect; on the % scale 0 is the no-effect control and ±100 the full control effect
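Readout: fluorescence, taken kinetically at 0 and 10 min. Conditions: 10 nM Pol kappa, 15 min RT compound preincubation, 50 nM substrate final. Controls: enzyme-free buffer wells.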
Pol eta inh-1: DNA polymerase eta (human) inhibition | Q9Y253 | recombinant Pol eta, fluorescent DNA replication assay | Potency, µM (top dose mostly 114 µM), inactives show at the highest dose activity change, negative = inhibition, hits mostly inhibitors | 1.2% of 390,000 active; further: potency means the concentration at half of the fitted maximal effect; on the % scale 0 is the no-effect control and ±100 the full control effect
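Fluorescent replication assay: 50 nM final substrate added after a 15 min room-temperature compound preincubation with 10 nM enzyme. Signal taken at 0 min and again at 10 min.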
GALK confirm: confirmation of human galactokinase (GALK) inhibitors; shares compounds with Pol eta inh-1; 70% of 150 active; purified GALK, Kinase-Glo ATP depletion luminescence; Potency, µM (doses to about 115 µM), without a hit: top-dose activity, negative = inhibition, hits mostly inhibitors
GALK redox cs: redox cycling activity in phenol red-HRP assay | shares compounds with Pol eta inh-1 | Phenol red-HRP H2O2 redox cycling, absorbance 600 nm | Potency, µM (doses to about 115 µM), for the others: top-dose activity change, negative = H2O2 signal, hits mostly inhibitors | 40% of 150 active | AID 2035
HEK293 viability: HEK-293 cytotoxicity, GALK inhibitor secondary; AID 2547; shares compounds with Pol eta inh-1; 10% of 170 active; Potency, µM (series often up to 46.1 µM), inactives show at the top dose activity change, negative = cytotoxicity, hits mostly inhibitors; HEK-293 viability, ATP luminescence (CellTiter-Glo), 24/48 h; further: potency means the concentration at half of the fitted maximal effect; on the % scale 0 is the no-effect control and ±100 the full control effect
Pol kappa inh-2: confirmation of human DNA polymerase kappa inhibitors; shares compounds with Pol eta inh-1; purified Pol-kappa, fluorescent strand-displacement substrate; Potency, µM, hits mostly inhibitors; AID 720501; 76% of 920 active; further: potency means the concentration at half of the fitted maximal effect
Pol eta inh-2: confirmation of human DNA polymerase eta inhibitors; Potency, µM, hits mostly inhibitors; Pol eta primer extension, TAMRA/BHQ fluorescence, 10 min; AID 720502; shares compounds with Pol eta inh-1; 64% of 2,600 active; further: potency means the concentration at half of the fitted maximal effect
FEN1 inh-2: FEN1 inhibition, cherry-pick retest | shares compounds with FEN1 inh-1 | FEN1 flap cleavage, TAMRA/BHQ2 fluorogenic DNA substrate | Potency, µM, most hits filed as inhibitors | 79% of 880 active; further: potency means the concentration at half of the fitted maximal effect; nearly all actives have a fitted effect of over 60% in size
The depositor's hits bear a star; ? = inconclusive; / = not tested or not shown; [ ] = remark or other dose. Sampled rows, rich in hits. Any-hit rate of the full collection: about 2.4%. The call rests on the fitted dose curve; in most records, active means well fitted curve in the direction sought with a large enough effect; inconclusive means small, poorly fitted or top-dose-only effect, or another doubt; inactive means no such curve, though single readings can be large; an effect the other way counts as inactive or inconclusive.

SMILES	FEN1 inh-1	Pol beta inh	Pol iota inh	WRN helicase inh	Pol kappa inh-1	Pol eta inh-1	Pol eta inh-2	FEN1 inh-2	others
Cc1ccc2nc(Cl)nc(-c3ccccc3)c2c1	2%	0%	73%	-6%	-19%	-10%	/	/
NC1=NCC2c3ccccc3Cc3ccccc3N12 (stereo not drawn)	/	/	/	/	6%[60.1 µM]	/	/	/
C=CCC(O)[C@H](Cc1cnc2ccccc2c1)[C@H](/C=C/CCCC)c1ccccc1 (stereo partly drawn)	-9%	/	-13%	/	-3%	/	/	/
COc1ccc(C(=O)NCC(=O)OCC(=O)Nc2sccc2C#N)cc1OC	1%	?	-75%	-28%[57.1 µM]	?	50µM*	?	/
O=C(CSc1nc(=O)n2cc(Cl)ccc2n1)Nc1ccc2c(c1)OCCO2	-2%	/	-19%	?	-44%	28µM*	?	/
O=C1c2ccccc2-c2nc3ccccc3cc21	-22%	13%	90%	-1%	-5%	-3%	/	/
CC(=O)N(\C=C/C=C/C=C1\Sc2ccccc2C1=O)c1ccccc1	?	20µM*	?	?	25µM*	79µM*	?	?	Pol kappa inh-2=75*
COc1ccc(C(=O)NCCn2cc(SCC(=O)Nc3ccc(C)cc3)c3ccccc32)cc1	7%	-1%	-24%	/	-11%[60.1 µM]	-5%	/	/
COC(=O)c1sc(-c2ccccc2)cc1NC(=O)C1CC1	-12%	-17%	71%	-10%	0%	?	/	/
Cc1ccc(-n2nnnc2CNC(=O)c2ccccc2F)cc1C	12%	-9%	23%	/	-2%[60.1 µM]	-12%	/	/
O=C(NN=C1c2ccccc2-c2ccccc21)c1ccccc1	-3%	?	4%	-9%	-11%	3%	/	/
O=C(Nc1ccc2nc(-c3ccco3)c(-c3ccco3)nc2c1)N1CCN(c2ccccn2)CC1	?	1.6µM*	3.2µM*	18µM*	28µM*	3.2µM*	?	/
CC1=NN(c2ccc(C)cc2)C(=O)/C1=C/c1ccc(-c2cc([N+](=O)[O-])ccc2O)o1	-19%	7.1µM*	20µM*	?	79µM*	20µM*	?	/	Pol kappa inh-2=17*
Cn1c(=O)c2c(-c3ccccc3)n3c(c2n(C)c1=O)C(c1ccc([N+](=O)[O-])cc1)Nc1ccccc1-3 (stereo not drawn)	-2%	?	-9%	/	-4%	-5%	/	/
O=C1NC(=S)S/C1=C\c1cc(Cl)cc(Cl)c1O	?	/	32µM*	35µM*	?	35µM*	/	85*	Pol kappa inh-2=24*
CCN(CC)CCN1C(=O)c2cccc3cc(N)cc(c23)C1=O	50µM*	?	?	13%[11.6 µM]	?	-15%	/	?
O=C(Nc1ncccc1O)c1c(O)c2ccccc2[nH]c1=O	?	?	-15%	-24%[11.6 µM]	-13%	?	/	?
O=C1CN(C(=O)COC(=O)c2ccc([N+](=O)[O-])s2)c2ccccc2N1	?	/	?	-1%	-11%	22µM*	?	7.6*
O=C(CSCc1nc2scc(-c3cccs3)c2c(=O)[nH]1)Nc1ccccn1	-4%	-8%	-27%	-30%	-13%	-11%	/	/
COC(=O)CCC(=O)OC1(C)C(=O)C2=CN(CCCCO)C(c3ccc(OC)cc3)=CC2=C(Br)C1=O (stereo not drawn)	/	-13%	/	/	/	/	/	/
CCOC(=O)C1=C(COC(=O)c2ccc([N+](=O)[O-])s2)NC(=O)NC1C (stereo not drawn)	?	/	50µM*	25%	?	40µM*	?	4.3*
Cc1ccc(C)c(Nc2nc3c(S(=O)(=O)c4ccc(Br)cc4)nnn3c3ccsc23)c1	?	18µM*	45µM*	/	?	-25%	/	?	Pol kappa inh-2=21*
O=C(Nc1cc(C(=O)Nc2ccccc2C(=O)O)cc(C(=O)Nc2ccccc2C(=O)O)c1)c1ccccc1	25µM*	6%	?	40µM*	?	14µM*	30*	34*
O=C(NCCCO)c1ccc2nc(-c3ccco3)c(-c3ccco3)nc2c1	13µM*	28µM*	10µM*	?	28µM*	7.9µM*	19*	67*	Pol kappa inh-2=19*
CCN=c1scc(C)n1/N=C/c1ccc(O)c(O)c1O	?	10µM*	8.9µM*	22µM*	22µM*	6.3µM*	67*	?
SMILES	FEN1 inh-1	Pol beta inh	Pol iota inh	WRN helicase inh	Pol kappa inh-1	Pol eta inh-1	Pol eta inh-2	FEN1 inh-2	others
Cc1ccc(C2CC(=O)Oc3cc(O)ccc32)cc1 (stereo not drawn)	14%	-7%	23%	14%	-14%	5%	/	/
c1ccc(N=c2nc(-c3ccccc3)n(-c3ccccc3)s2)cc1	-7%	/	-16%	/	-3%	/	/	/
COc1ccc(C(=O)Nc2cc(-c3cccc(C)c3)nn2-c2ccccc2)cc1	1%	10%	-17%	/	-15%[60.1 µM]	-7%	/	/
COc1ccc(N2CC(C(=O)Nc3nnc(SCC(=O)NCc4ccco4)s3)CC2=O)cc1 (stereo not drawn)	-17%	?	?	?	-42%	22µM*	?	/	Pol kappa inh-2=42*
CC(=O)c1sc2nc(CSc3nnnn3-c3ccccc3)[nH]c(=O)c2c1C	79µM*	13µM*	11µM*	28µM*	?	10µM*	67*	?
COc1cc(/C=C2\SC(=S)N(NS(=O)(=O)c3ccc(C)cc3)C2=O)ccc1O	-26%	40µM*	40µM*	45µM*	?	?	/	67*	Pol kappa inh-2=?
Cc1ccc(O)c2ncccc12	/	/	/	/	-3%[19.4 µM]	/	/	/
CCC1Sc2ccc(S(=O)(=O)Nc3cc(OC)cc(OC)c3)cc2NC1=O (stereo not drawn)	9%	25%	13%	-10%	1%	-9%	/	/
